Among the test systems are HCT-15 colon; HT29 colon; SNB-75 CNS; SNB-19 CNS; U251 CNS; PC-3 prostate; SK-MEL-5 melanoma; UACC-62 melanoma; LOX IMVI melanoma; SK-MEL-28 melanoma; SK-MEL-2 melanoma; EKVX NSCLC; SN12C renal; UO-31 renal; TK-10 renal; ACHN renal; CAKI-1 renal; A498 renal; CCRF-CEM leukemia; MOLT-4 leukemia.
Common to all, as to assay: NCI-60 one-dose screen, 48 h (100 = growth as untreated, 0 = no growth, -100 = all killed)
Holding throughout (settings): 10 µM unless noted

This is part of a sample that, as a whole, favours compounds with a hit. Of some 83,000 tested, about 20% had one in any assay.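 Single-dose data. Exposure time 48 hours. Values below 10 considered active.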 Unmarked numbers belong to inactive results. Calls of active or inactive are those of the source.

As to `CCN(CC)c1ccc(NC2=C(Cl)C(=O)c3nc(C)ccc3C2=O)cc1`, the growth in the assay on HCT-15 colon is -52.7% (active); with HT29 colon, 104%; with SNB-75 CNS it was 126%; in the assay with SNB-19 CNS, 102%; in the assay with U251 CNS, 94.3%; in the assay with PC-3 prostate it was 74.2%. Moreover, the growth in the assay on SK-MEL-5 melanoma was 79.3%; in the assay on UACC-62 melanoma, 95.2%; with LOX IMVI melanoma it was -71.6% (active); with SK-MEL-28 melanoma it was 37.5%; with SK-MEL-2 melanoma, 84.9%; in the assay with EKVX NSCLC, -5.94% (active). In addition, the growth in the assay on SN12C renal was 64%; with UO-31 renal, -60% (active); in the assay on TK-10 renal it was 164%; in the assay on ACHN renal it was -61.2% (active); with CAKI-1 renal, 51.7%; in the assay on A498 renal, 104%. The growth with CCRF-CEM leukemia was 0.0595% (active); in the assay on MOLT-4 leukemia, 0.296% (active).
Turning to `CCOP(=O)(OCC)OC[C@]12CCC(C)(C)C=C1[C@H]1CC[C@@H]3[C@@]4(C)CC[C@H](OP(=O)(OCC)OCC)C(C)(C)[C@@H]4CC[C@@]3(C)[C@]1(C)CC2`, the growth is -73.3% (active) in the assay with HCT-15 colon; -42.4% (active) in the assay on HT29 colon; -11.5% (active) with SNB-75 CNS; -12.4% (active) in the assay with SNB-19 CNS; -84.9% (active) with U251 CNS; 0.0741% (active) in the assay on PC-3 prostate. Moreover, the growth is -93.4% (active) in the assay with SK-MEL-5 melanoma; -29.4% (active) in the assay with UACC-62 melanoma; -90.1% (active) with LOX IMVI melanoma; -31% (active) in the assay with SK-MEL-28 melanoma; -60.9% (active) in the assay with SK-MEL-2 melanoma; -10.3% (active) with EKVX NSCLC. The growth in the assay with SN12C renal was -70.6% (active); with UO-31 renal, -61% (active); in the assay with TK-10 renal, -18% (active); in the assay on ACHN renal it was -8.2% (active); in the assay with CAKI-1 renal it was -63% (active); in the assay on A498 renal, -8.86% (active). The values for the growth with CCRF-CEM leukemia and with MOLT-4 leukemia were -23.2% (active) and -20.4% (active), respectively.
Turning to `Cc1ccc(NC(=S)NNC(=S)Nc2ccc(C)cc2)cc1`, the growth in the assay with HCT-15 colon was 96.7%; in the assay with HT29 colon, 105%; in the assay on SNB-75 CNS, 96.1%; in the assay on SNB-19 CNS, 98.5%; with U251 CNS, 106%; with PC-3 prostate, 101%. Besides, the growth with SK-MEL-5 melanoma was 102%; in the assay on UACC-62 melanoma, 98.6%; with LOX IMVI melanoma, 115%; in the assay on SK-MEL-28 melanoma, 105%; in the assay on SK-MEL-2 melanoma it was 109%; in the assay with EKVX NSCLC, 94.5%. Besides, the growth in the assay on SN12C renal was 98.1%; in the assay on UO-31 renal it was 89.9%; in the assay on TK-10 renal, 109%; with ACHN renal, 105%; in the assay with CAKI-1 renal, 102%; in the assay on A498 renal, 84.1%. The growth is 95.6% with CCRF-CEM leukemia and 97.5% in the assay with MOLT-4 leukemia.
For `CCNC(=O)N1CCc2cc(OC)c(OCCc3ccc(OC)nc3)cc2C1c1ccc(OC)cc1C` (stereo not given), the growth in the assay on HCT-15 colon was 14%; in the assay on HT29 colon it was 5.66% (active); in the assay on SNB-75 CNS, 25.9%; in the assay with SNB-19 CNS, 34.5%; with U251 CNS it was 26.2%; with PC-3 prostate, 37.8%. Besides, the growth with SK-MEL-5 melanoma was 23.6%; in the assay with UACC-62 melanoma, 22.7%; with LOX IMVI melanoma, 7.09% (active); with SK-MEL-28 melanoma, 43.9%; in the assay with SK-MEL-2 melanoma, 30.1%; in the assay on EKVX NSCLC, 61.8%. In addition, the growth is 44.8% in the assay on SN12C renal; 40.3% in the assay on UO-31 renal; 59.9% with TK-10 renal; 32.2% in the assay on ACHN renal; 33.7% with CAKI-1 renal; 14.1% in the assay on A498 renal. The growth with CCRF-CEM leukemia is 39.3%; in the assay on MOLT-4 leukemia, 25.8%.
As to `CCc1ccc(SC2c3ccc(N(CC)CC)cc3Oc3nc(N)c(C#N)c(N)c32)cc1` (stereo not given), the growth with HCT-15 colon was -88% (active); in the assay on HT29 colon, -54.6% (active); in the assay on SNB-75 CNS, 12.7%; with SNB-19 CNS, -95.1% (active); in the assay with U251 CNS, -71.3% (active); in the assay on PC-3 prostate, -74% (active). The growth in the assay with SK-MEL-5 melanoma is -97% (active); with UACC-62 melanoma it was -32.7% (active); with LOX IMVI melanoma, -86.6% (active); in the assay on SK-MEL-28 melanoma, -18.7% (active); with SK-MEL-2 melanoma, -48.2% (active); with EKVX NSCLC it was -54.8% (active). Further, the growth in the assay on SN12C renal was -32.9% (active); in the assay with UO-31 renal, -98.8% (active); with TK-10 renal, -18% (active); in the assay with ACHN renal, -53.7% (active); in the assay on CAKI-1 renal, -46.7% (active); in the assay with A498 renal it was -8.49% (active). Moreover, the results for the growth with CCRF-CEM leukemia and with MOLT-4 leukemia were -23.7% (active) and -8.26% (active), respectively.
In the case of `COc1cc(C2N=C(NNc3ccccc3)NC(C)=C2C(C)=O)ccc1O` (stereo not given), the growth in the assay with HCT-15 colon was 81%; in the assay on HT29 colon, 115%; in the assay on SNB-75 CNS, 88.6%; with SNB-19 CNS it was 93.3%; with U251 CNS, 100%; in the assay on PC-3 prostate, 84.5%. The growth in the assay with SK-MEL-5 melanoma was 104%; with UACC-62 melanoma, 43%; with LOX IMVI melanoma, 66.3%; in the assay with SK-MEL-28 melanoma it was 101%; in the assay on SK-MEL-2 melanoma, 97.1%; with EKVX NSCLC it was 79.3%. The growth in the assay on SN12C renal is 95.5%; in the assay with UO-31 renal, 63.2%; with TK-10 renal, 149%; with ACHN renal, 63%; in the assay on CAKI-1 renal, 56.8%; in the assay with A498 renal it was 105%. Moreover, the figures for the growth with CCRF-CEM leukemia and with MOLT-4 leukemia were 101% and 89.9%, respectively.
With `CC(C)C[C@@H]1N[C@@]2(C(=O)Nc3ccccc32)[C@@H](c2ccc(F)cc2)[C@@H]1C(=O)c1ccc(O)cc1`, the growth is 93% in the assay with HCT-15 colon; 105% with HT29 colon; 96.8% in the assay on SNB-75 CNS; 95.1% with SNB-19 CNS; 97.1% in the assay on U251 CNS; 63.6% in the assay on PC-3 prostate. Also, the growth in the assay with SK-MEL-5 melanoma is 93.5%; with UACC-62 melanoma, 69%; in the assay on LOX IMVI melanoma, 92.4%; in the assay on SK-MEL-28 melanoma it was 103%; in the assay on SK-MEL-2 melanoma, 102%; with EKVX NSCLC, 79.9%. For the same compound, the growth is 96.5% in the assay with SN12C renal; 58.3% in the assay with UO-31 renal; 120% with TK-10 renal; 80.1% with ACHN renal; 67.3% with CAKI-1 renal; 94.5% with A498 renal. In addition, the growth with CCRF-CEM leukemia is 85%; in the assay with MOLT-4 leukemia it was 77.5%.
Consider `c1ccc(C(c2nc3ncncc3[nH]2)N2CSc3nc4ncncc4n3C2)cc1` (stereo not given), for which the growth with HCT-15 colon was 80.4%; in the assay with HT29 colon, 42.7%; in the assay on SNB-75 CNS, 45%; in the assay on SNB-19 CNS it was 96.9%; in the assay with U251 CNS, 92.1%; in the assay with PC-3 prostate, 78.2%. Also, the growth in the assay on SK-MEL-5 melanoma is 85.1%; in the assay with UACC-62 melanoma, 27.5%; with LOX IMVI melanoma it was 13.2%; with SK-MEL-28 melanoma, 98.4%; in the assay with SK-MEL-2 melanoma it was 70.5%; in the assay with EKVX NSCLC, 94.4%. The growth with SN12C renal is 87.5%; in the assay with UO-31 renal, 70.9%; in the assay on TK-10 renal it was 48.9%; in the assay with ACHN renal it was 81.9%; with CAKI-1 renal, 41%; in the assay on A498 renal, 96.5%. The growth in the assay on CCRF-CEM leukemia was 32.1%; in the assay on MOLT-4 leukemia, 23.8%.
